# Source: the supplement of paper PMC8728848
# Shown is part of a subset that was picked to be rich in the strongest signals.
# Columns and labels:
# Assay in all cases: glycan array binding signal (z-score within array); higher = stronger binding
# Details in all cases: glycan notation: IUPAC condensed, linker removed
# [1] = target: Fuc(a1-2)Gal(b1-3)GlcNAc(b1-3)[Fuc(a1-2)Gal(b1-3)GlcNAc(b1-6)]GalNAc
# In short: (§1)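 Glycan array data came from 3228 arrays in the Consortium for Functional Glycomics database, and only arrays with an available protein sequence were kept. Glycan names were put into IUPAC-condensed notation, and columns mapping to the same glycan were averaged. The binding signal is a within-array Z-score, averaged across arrays of one protein sequence run at different concentrations or buffers and across linkers. A negative Z-score can be read as non-binding.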
# [2] = target: Fuc(a1-2)Gal(b1-4)Fuc(a1-3)]GlcNAc(b1-2)Man(a1-3)[Fuc(a1-2)Gal(b1-4)[Fuc(a1-3)]GlcNAc(b1-2)Man(a1-6)]Man(b1-4)GlcNAc(b1-4)GlcNAc
# In short: as §1
# [3] = target: Fuc(a1-2)Gal(b1-4)GlcNAc(b1-2)Man(a1-3)[Fuc(a1-2)Gal(b1-4)GlcNAc(b1-2)Man(a1-6)]Man(b1-4)GlcNAc(b1-4)GlcNAc
# In short: as §1
# [4] = target: Fuc(a1-2)Gal(b1-4)[Fuc(a1-3)]GlcNAc(b1-2)Man(a1-3)[Fuc(a1-2)Gal(b1-4)[Fuc(a1-3)]GlcNAc(b1-2)Man(a1-6)]Man(b1-4)GlcNAc(b1-4)[Fuc(a1-6)]GlcNAc
# In short: as §1
# [5] = target: Fuc(a1-2)Gal(b1-4)[Fuc(a1-3)]GlcNAc(b1-3)Gal(b1-4)[Fuc(a1-3)]GlcNAc
# In short: as §1
# [6] = target: Fuc(a1-2)[Gal(a1-3)]Gal(b1-3)GalNAc(b1-3)Gal(a1-4)Gal(b1-4)Glc
# In short: as §1
# [7] = target: Fuc(a1-2)[Gal(a1-3)]Gal(b1-4)Glc
# In short: as §1
# [8] = target: Fuc(a1-2)[Gal(a1-3)]Gal(b1-4)[Fuc(a1-3)]Glc
# In short: as §1
# [9] = target: Fuc(a1-2)[GalNAc(a1-3)]Gal
# In short: as §1
# [10] = target: Fuc(a1-2)[GalNAc(a1-3)]Gal(b1-3)GlcNAc(b1-3)GalNAc
# In short: as §1
# [11] = target: Fuc(a1-2)[GalNAc(a1-4)]Gal(b1-4)GlcNAc
# In short: as §1
# [12] = target: Fuc(a1-3)[Gal(b1-4)]GlcNAc(b1-3)Gal(b1-4)[Fuc(a1-3)]GlcNAc
# In short: as §1
# [13] = target: Gal(b1-3)GalNAc(b1-3)Gal(a1-4)Gal(b1-4)Glc
# In short: as §1
# [14] = target: Gal(b1-3)GlcNAc(b1-3)Gal(b1-4)Glc
# In short: as §1
# [15] = target: Gal(b1-3)[Fuc(a1-4)]GlcNAc(b1-2)Man(a1-3)[Gal(b1-3)[Fuc(a1-4)]GlcNAc(b1-2)Man(a1-6)]Man(b1-4)GlcNAc(b1-4)[Fuc(a1-6)]GlcNAc
# In short: as §1
# [16] = target: Gal(b1-4)GlcNAc(b1-3)Gal(b1-4)Glc
# In short: as §1
# [17] = target: Gal(b1-4)GlcNAc(b1-3)Gal(b1-4)GlcNAc(b1-2)[Gal(b1-4)GlcNAc(b1-3)Gal(b1-4)GlcNAc(b1-6)]Man(a1-6)[Gal(b1-4)GlcNAc(b1-3)Gal(b1-4)GlcNAc(b1-2)Man(a1-3)]Man(b1-4)GlcNAc(b1-4)[Fuc(a1-6)]GlcNAc
# In short: as §1
# [18] = target: Gal(b1-4)GlcNAc(b1-3)Gal(b1-4)GlcNAc(b1-3)Gal(b1-4)GlcNAc(b1-3)Gal(b1-4)GlcNAc(b1-2)[Gal(b1-4)GlcNAc(b1-3)Gal(b1-4)GlcNAc(b1-3)Gal(b1-4)GlcNAc(b1-3)Gal(b1-4)GlcNAc(b1-6)]Man(a1-6)[Gal(b1-4)GlcNAc(b1-3)Gal(b1-4)GlcNAc(b1-3)Gal(b1-4)GlcNAc(b1-3)Gal(b1-4)GlcNAc(b1-2)Man(a1-3)]Man(b1-4)GlcNAc(b1-4)[Fuc(a1-6)]GlcNAc
# In short: as §1
# [19] = target: Gal(b1-4)GlcNAc(b1-3)Gal(b1-4)GlcNAc(b1-3)Gal(b1-4)GlcNAc(b1-3)Gal(b1-4)GlcNAc(b1-3)Gal(b1-4)GlcNAc(b1-2)[Gal(b1-4)GlcNAc(b1-3)Gal(b1-4)GlcNAc(b1-3)Gal(b1-4)GlcNAc(b1-3)Gal(b1-4)GlcNAc(b1-3)Gal(b1-4)GlcNAc(b1-6)]Man(a1-6)[Gal(b1-4)GlcNAc(b1-3)Gal(b1-4)GlcNAc(b1-3)Gal(b1-4)GlcNAc(b1-3)Gal(b1-4)GlcNAc(b1-3)Gal(b1-4)GlcNAc(b1-2)Man(a1-3)]Man(b1-4)GlcNAc(b1-4)[Fuc(a1-6)]GlcNAc
# In short: as §1
# [20] = target: Gal(b1-4)GlcNAc(b1-3)[Fuc(a1-3)GlcNAc(b1-6)]Gal(b1-4)Glc
# In short: as §1
# Gal6P(b1-4)GlcNAc = target: Gal6P(b1-4)GlcNAc
# In short: as §1
# Gal6S(b1-4)GlcNAc6S = target: Gal6S(b1-4)GlcNAc6S
# In short: as §1
# [21] = target: GalNAc(b1-3)Gal(a1-6)Gal(b1-4)Glc
# In short: as §1
# GalNAc(b1-4)GlcNAc = target: GalNAc(b1-4)GlcNAc
# In short: as §1
# [22] = target: GalNAc(b1-4)GlcNAc(b1-2)Man
# In short: as §1
# [23] = target: GalNAc(b1-4)GlcNAc(b1-3)GalNAc(b1-4)GlcNAc
# In short: as §1
# Glc(b1-4)Glc = target: Glc(b1-4)Glc
# In short: as §1
# [24] = target: GlcNAc(a1-4)Gal(b1-4)GlcNAc
# In short: as §1
# [25] = target: GlcNAc(a1-4)Gal(b1-4)GlcNAc(b1-3)Gal(b1-4)Glc
# In short: as §1
# [26] = target: GlcNAc(a1-4)Gal(b1-4)GlcNAc(b1-3)Gal(b1-4)GlcNAc(b1-3)Gal(b1-4)GlcNAc
# In short: as §1
# [27] = target: GlcNAc(b1-3)Gal(b1-4)GlcNAc(b1-2)Man(a1-3)[GlcNAc(b1-3)Gal(b1-4)GlcNAc(b1-2)Man(a1-6)]Man(b1-4)GlcNAc(b1-4)[Fuc(a1-6)]GlcNAc
# In short: as §1
# [28] = target: GlcNAc(b1-3)Gal(b1-4)GlcNAc(b1-3)Gal(b1-4)GlcNAc
# In short: as §1
# [29] = target: GlcNAc(b1-3)Gal(b1-4)GlcNAc(b1-3)GalNAc
# In short: as §1
# [30] = target: GlcNAc(b1-4)GlcNAc(b1-4)GlcNAc
# In short: as §1
# [31] = target: GlcNAc(b1-4)GlcNAc(b1-4)GlcNAc(b1-4)GlcNAc(b1-4)GlcNAc
# In short: as §1
# [32] = target: GlcNAc(b1-4)GlcNAc(b1-4)GlcNAc(b1-4)GlcNAc(b1-4)GlcNAc(b1-4)GlcNAc
# In short: as §1
# [33] = target: Neu5Ac(a2-3)Gal(b1-4)GlcNAc(b1-2)Man
# In short: as §1
# [34] = target: Neu5Ac(a2-3)Gal(b1-4)GlcNAc(b1-3)Gal(b1-4)GlcNAc(b1-3)GalNAc
# In short: as §1
# [35] = target: Neu5Ac(a2-3)Gal(b1-4)GlcNAc(b1-3)Gal(b1-4)GlcNAc(b1-3)[Neu5Ac(a2-3)Gal(b1-4)GlcNAc(b1-3)Gal(b1-4)GlcNAc(b1-6)]GalNAc
# In short: as §1
# [36] = target: Neu5Ac(a2-6)Gal(b1-4)GlcNAc(b1-2)[Neu5Ac(a2-6)Gal(b1-4)GlcNAc(b1-4)]Man(a1-3)[GlcNAc(b1-4)][Neu5Ac(a2-6)Gal(b1-4)GlcNAc(b1-2)[Neu5Ac(a2-6)Gal(b1-4)GlcNAc(b1-6)]Man(a1-6)]Man(b1-4)GlcNAc(b1-4)GlcNAc
# In short: as §1
# [37] = target: Neu5Ac(a2-6)Gal(b1-4)GlcNAc(b1-3)Gal(b1-4)GlcNAc(b1-6)[Gal(b1-3)]GalNAc
# In short: as §1
# [38] = target: Neu5Ac(a2-6)Gal(b1-4)GlcNAc(b1-6)GalNAc
# In short: as §1
# [39] = target: Neu5Ac(a2-6)Gal(b1-4)GlcNAc6S
# In short: as §1
# [40] = target: Neu5Ac(a2-6)GlcNAc(b1-4)GlcNAc(b1-4)GlcNAc
# In short: as §1
# [41] = target: Neu5Ac(a2-8)Neu5Ac(a2-8)Neu5Ac(a2-3)Gal(b1-4)Glc
# In short: as §1
# Neu5Gc(a2-6)GalNAc = target: Neu5Gc(a2-6)GalNAc
# In short: as §1
binder,measurement,setting,value
WGA (Triticum vulgare) (protein) QRCGEQGSNMECPNNLCCSQYGYCGMGGDYCGKGCQNGACWTSKRCGSQAGGATCPNNHCCSQYGHCGFGAEYCGAGCQGGPCRADIKCGSQSGGKLCPNNLCCSQWGFCGLGSEFCGGGCQSGACSTDKPCGKDAGGRVCTNNYCCSKWGSCGIGPGYCGAGCQSGGCDAVFAGAITANSTLLAE,glycan array binding signal (z-score),[1],-0.344
same,glycan array binding signal (z-score),[2],-0.173
same,glycan array binding signal (z-score),[3],-0.197
same,glycan array binding signal (z-score),[4],-0.297
same,glycan array binding signal (z-score),[5],-0.365
same,glycan array binding signal (z-score),[6],-0.364
same,glycan array binding signal (z-score),[7],-0.359
same,glycan array binding signal (z-score),[8],-0.309
same,glycan array binding signal (z-score),[9],-0.082
same,glycan array binding signal (z-score),[10],-0.299
same,glycan array binding signal (z-score),[11],3
same,glycan array binding signal (z-score),[12],-0.381
same,glycan array binding signal (z-score),[13],-0.328
same,glycan array binding signal (z-score),[14],-0.373
same,glycan array binding signal (z-score),[15],-0.172
same,glycan array binding signal (z-score),[16],-0.341
same,glycan array binding signal (z-score),[17],-0.132
same,glycan array binding signal (z-score),[18],0.022
same,glycan array binding signal (z-score),[19],0.244
same,glycan array binding signal (z-score),[20],-0.275
same,glycan array binding signal (z-score),Gal6P(b1-4)GlcNAc,-0.418
same,glycan array binding signal (z-score),Gal6S(b1-4)GlcNAc6S,-0.371
same,glycan array binding signal (z-score),[21],-0.316
same,glycan array binding signal (z-score),GalNAc(b1-4)GlcNAc,2.78
same,glycan array binding signal (z-score),[22],2.71
same,glycan array binding signal (z-score),[23],2.8
same,glycan array binding signal (z-score),Glc(b1-4)Glc,-0.351
same,glycan array binding signal (z-score),[24],2.77
same,glycan array binding signal (z-score),[25],2.56
same,glycan array binding signal (z-score),[26],3.16
same,glycan array binding signal (z-score),[27],1.15
same,glycan array binding signal (z-score),[28],1.71
same,glycan array binding signal (z-score),[29],-0.359
same,glycan array binding signal (z-score),[30],3.8
same,glycan array binding signal (z-score),[31],5.62
same,glycan array binding signal (z-score),[32],5.15
same,glycan array binding signal (z-score),[33],-0.304
same,glycan array binding signal (z-score),[34],-0.353
same,glycan array binding signal (z-score),[35],-0.001
same,glycan array binding signal (z-score),[36],-0.366
same,glycan array binding signal (z-score),[37],-0.248
same,glycan array binding signal (z-score),[38],-0.307
same,glycan array binding signal (z-score),[39],-0.359
same,glycan array binding signal (z-score),[40],3.14
same,glycan array binding signal (z-score),[41],-0.35
same,glycan array binding signal (z-score),Neu5Gc(a2-6)GalNAc,-0.324
